3T3 cytotox: NIH 3T3 cell cytotoxicity; AID 1345082; NIH 3T3 viability, CellTiter-Glo ATP luminescence, 48-72 h; 94,000 tested, 4.3% active; Potency, µM (doses to about 96.7 µM), actives largely listed as inhibitors; further: nearly all actives have a fitted effect of over 55% in size
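Cells were seeded at 400 per well, treated with pin-transferred compound, and kept 48 or 72 hr at 37 °C before CellTiter-Glo addition and luminescence imaging of cellular ATP.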
GPT2 inhibitor: inhibitors of human GPT2 alanine aminotransferase; Q8TD30; Recombinant GPT2, coupled pyruvate oxidase/HRP Amplex Red fluorescence; Potency, µM (titrated, usually from 57.7 µM), usual class: inhibitors; 100,000 tested, 0.25% active; AID 1671188; further: nearly all actives have a fitted effect of over 60% in size
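Fluorescence of coupled pyruvate oxidase/HRP/Amplex Red system (50uM Amplex, 30 min, dark) reports pyruvate formed by GPT2. Enzyme reaction: 10ng/uL GPT2, 2mM L-alanine, 250uM a-KG, 30 min room temperature, pH 7.5; 50uM AOA control.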
hNpr1 antagonist: antagonists of human natriuretic peptide receptor Npr1; HEK293 hNpr1 GloSensor cGMP, ANP-stimulated luminescence; Potency, µM (series often up to 46.3 µM), usual class: inhibitors; 76,000 tested, 1.6% active; calls by dose curve; further: nearly all actives have a fitted effect of over 60% in size
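Compound pre-incubated 30 min at room temperature on GloSensor-loaded HEK293 cells stably carrying hNpr1 and the pGS-40F cGMP biosensor. Stimulation uses hNppA at 0.1 nM final; luminescence is taken at baseline and 20 min post-agonist.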
HEK293 tox: cytotoxic compounds in HEK 293 cells | HEK 293 viability, ATP luminescence (CellTiter-Glo), 48-72 h | Potency, µM (doses to about 115 µM), actives largely listed as inhibitors | 94,000 tested, 6.6% active | AID 1345083; further: nearly all actives have a fitted effect of over 60% in size
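Viability of HEK 293 cells, plated at 250 cells/well, was judged by cellular ATP after compound treatment for 48 or 72 hr. Luminescence was imaged 10 min after CellTiter-Glo addition at room temperature.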
FLuc inh: blocks purified firefly luciferase enzyme activity; Potency, µM (highest dose often 115 µM), usual class: inhibitors; purified P. pyralis luciferase, luminescence, biochemical; 76,000 tested, 2.5% active; AID 1347043; P08659; further: nearly all actives have a fitted effect of over 65% in size
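Cell-free enzyme assay, 10nM P. pyralis luciferase, luciferin and ATP each at 10uM. Inhibition profiled over a 6-point titration, read as luminescence.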
Each line names hits and unclear results; the compound was inactive in the other large screens. Sampled rows, rich in hits. Any-hit rate of the full collection: about 10%. Unless noted, the call rests on the fitted dose curve; in most records, active means well fitted curve in the direction sought with a large enough effect; inconclusive means small, poorly fitted or top-dose-only effect, or another doubt; inactive means no such curve, though single readings can be large; an effect the other way counts as inactive or inconclusive.

CC(C)(C)c1ccc(C(=O)NCc2nnc3c(-c4nc(C5CC5)no4)cccn23)cc1	3T3 cytotox inconclusive, HEK293 tox inconclusive, FLuc inh 16µM
CC1=NS(=O)(=O)N(C)C=C1C(=O)OCc1nc(-c2ccccc2)no1	HEK293 tox inconclusive
COCCN1CCN(C[C@@H]2C=C(C)[C@H](Cc3nnc(-c4cccnc4)o3)C[C@H]2C(C)C)CC1	3T3 cytotox inconclusive, GPT2 inhibitor inconclusive, HEK293 tox inconclusive
O=C(CNC(=O)c1cccc(-c2ccc(C(F)(F)F)cc2)c1)NCc1cccc(Cl)c1	3T3 cytotox inconclusive, HEK293 tox 28µM (no result: hNpr1 antagonist, FLuc inh)
Cc1noc(-c2ccc(OC(F)(F)F)cc2)c1C(=O)NCCc1ccc(F)cc1	HEK293 tox inconclusive
CC(C)CN1CCN(C2CCOC3(CCN(S(=O)(=O)Cc4ccccc4)CC3)C2)CC1 (centres undefined)	none (no result: hNpr1 antagonist, FLuc inh)
CC(C)C[C@@H]1N[C@H](C(=O)NCCN(C)C)Cc2cn(Cc3ccccn3)c3cccc1c23	3T3 cytotox 28µM, HEK293 tox inconclusive
COc1cccc(-c2ccc(C(=O)N3CCC(N[S+](=O)([O-])c4c(C)noc4C)CC3)cc2)c1	3T3 cytotox inconclusive, HEK293 tox 22µM (no result: hNpr1 antagonist, FLuc inh)
CNC(=O)CCn1ncc2cc(OCc3ccccc3-c3ccccc3COC)ccc21	3T3 cytotox inconclusive, HEK293 tox 89µM
Cc1nnc2ccc(N3CCCC(NC(=O)c4cccc(Cl)c4)C3)nn12 (centres undefined)	3T3 cytotox inconclusive, HEK293 tox 79µM (no result: GPT2 inhibitor, hNpr1 antagonist, FLuc inh)
Cc1nn(-c2ccccc2)c2c1C(C)N(C1CCCN(C(=O)C3CC3)C1)C2=O (centres undefined)	none (no result: GPT2 inhibitor, hNpr1 antagonist, FLuc inh)
COc1ccc(OC)c(CN2CCNc3cnc(-c4ccccc4)cc3C2)c1	3T3 cytotox 89µM, HEK293 tox 56µM
COCCn1c2c(c(=O)n1-c1ccccc1)CCN(C(=O)c1nc3ccccc3[nH]1)C2	3T3 cytotox 89.1µM
Cc1ccc(CNC(=O)C2CN(S(=O)(=O)c3cccnc3)CC23CCCCC3)o1 (centres undefined)	none
Cc1nnc(SCC2=C(C(=O)O)N3C(=O)[C@@H](NC(=O)Cn4cnnn4)[C@H]3SC2)s1	none (no result: 3T3 cytotox, hNpr1 antagonist, HEK293 tox, FLuc inh)
Cc1nc(C2CC23CCN(S(=O)(=O)c2cccnc2)CC3)no1 (centres undefined)	none (no result: hNpr1 antagonist, FLuc inh)
CCc1noc(-c2cn(C3CCN(C(=O)c4cccc(NC(C)=O)c4)CC3)nn2)n1	none
CC1=C[C@@H](CNC(=O)NC(C)C)[C@H](C(C)C)C[C@H]1Cc1nnc(-c2ccccc2F)o1	3T3 cytotox 32µM, GPT2 inhibitor inconclusive, HEK293 tox 79µM
C=CCC(=O)N1CCCC1C(=O)Nc1ccc(-c2cccc(OC)c2)cc1 (centres undefined)	GPT2 inhibitor inconclusive, HEK293 tox inconclusive, FLuc inh 25.1µM
COc1ncccc1CN1CC[C@@H]2OCC(=O)N(Cc3ccccc3)[C@H]2CC1	3T3 cytotox 100µM, HEK293 tox 112µM
O=[S+]([O-])(Nc1cccnc1)c1ccc2c(c1)OCCN(Cc1cncc(F)c1)C2	3T3 cytotox 45µM
Cc1ccc2nc(C3CCCN(Cc4cccs4)C3)[nH]c(=O)c2c1 (centres undefined)	HEK293 tox inconclusive (no result: hNpr1 antagonist, FLuc inh)
COc1ccc(C2Cn3cnc(C(=O)N4CCC(C(=O)NCc5ccc(C)cc5)CC4)c3CO2)cc1 (centres undefined)	none
CN(C)c1ccc(-c2noc([C@@H]3CCCN3Cc3ccc(CO)o3)n2)cn1	FLuc inh inconclusive
O=C(C1CCCCN1Cc1ccc(-c2cccs2)cc1)N1CCN(Cc2ccccc2)CC1 (centres undefined)	3T3 cytotox 32µM, HEK293 tox inconclusive (no result: hNpr1 antagonist, FLuc inh)
COc1cccc(-c2cccc(CN3CCCC3C(=O)N3CCCC(C)C3)c2)c1 (centres undefined)	3T3 cytotox inconclusive, HEK293 tox 50.1µM (no result: GPT2 inhibitor, hNpr1 antagonist, FLuc inh)
COCCn1ccc2c(C3=CCOCC3)nc(-c3ccc4c(c3)CNC4=O)cc21	3T3 cytotox inconclusive, HEK293 tox inconclusive, FLuc inh inconclusive
COc1ccc(C(=O)N2CCC3(CC2)N=C(c2ccccc2)NO3)cc1F	none
Cc1noc(C)c1-c1cc2cc(C(C)C)oc2c(Nc2ccn(C)n2)n1	3T3 cytotox inconclusive, HEK293 tox 63.1µM
Cc1nnc([C@H]2CCN(CCCc3ccccc3)C2)o1	none
CN1CCC(Cn2ccc3c(N4CCOCC4)nc(-c4cccc(N[S+](C)(=O)[O-])c4)cc32)CC1	3T3 cytotox inconclusive, HEK293 tox inconclusive
COc1ccc(Cn2c(=O)c(C(=O)N3CCN(C(=O)C4CC4)CC3)nc3cccnc32)cc1	none (no result: GPT2 inhibitor, hNpr1 antagonist, FLuc inh)
COc1ccc(Nc2ccnc(N3CCC(C(=O)NCc4ccccc4OC)CC3)n2)cc1	3T3 cytotox 32µM, HEK293 tox 28µM (no result: hNpr1 antagonist, FLuc inh)
COCCOC(=O)N1CCC(COc2ccc3c(cnn3CCC(=O)O)c2)CC1	3T3 cytotox inconclusive, GPT2 inhibitor inconclusive
O=C(NCc1ccc(F)cc1)c1noc(-c2ccc3c(c2)OCO3)n1	FLuc inh inconclusive
CN1c2cc(C(=O)Nc3cccc(C#N)c3)ccc2C(=O)N2CCCCC21 (centres undefined)	3T3 cytotox inconclusive, HEK293 tox inconclusive, FLuc inh inconclusive
CCOCC1(C)COc2ccc(C(=O)Nc3cccc(Cl)c3)cc2N1 (centres undefined)	3T3 cytotox 40µM, hNpr1 antagonist inconclusive, HEK293 tox 63µM, FLuc inh 20µM
COCCCNCC1COc2ccccc2O1 (centres undefined)	none (no result: 3T3 cytotox, hNpr1 antagonist, HEK293 tox, FLuc inh)
COc1ccc2ccc(OCc3nc(C(=O)NC(C)c4n[nH]c(C)n4)co3)cc2c1 (centres undefined)	GPT2 inhibitor inconclusive, hNpr1 antagonist 11µM, HEK293 tox 45µM, FLuc inh inconclusive
CCCCn1c(=O)c(C(=O)NCc2cccc(Cl)c2)nc2cccnc21	3T3 cytotox 35µM, HEK293 tox inconclusive (no result: hNpr1 antagonist, FLuc inh)
COc1ccc(Nc2ccnc(N3CCC(C(=O)NC4CCCC4)CC3)n2)cc1	3T3 cytotox 35µM, HEK293 tox inconclusive (no result: hNpr1 antagonist, FLuc inh)
c1cc(-c2ccnc3nc(CCC4CCCC4)nn23)ccn1	3T3 cytotox 35µM
Cc1ccc(-c2cc3c(=O)n(CCNC(=O)Cc4ccccc4Cl)ccn3n2)c(C)c1	FLuc inh 2.5µM
O=C(Cc1c[nH]c2ncc(-c3ccccc3F)cc12)NCc1cccnc1	3T3 cytotox inconclusive, HEK293 tox inconclusive, FLuc inh inconclusive
CC(C)CNC(=O)c1ccc2oc(-c3ccnc(Cl)c3)nc2c1	3T3 cytotox inconclusive, HEK293 tox 89µM (no result: hNpr1 antagonist, FLuc inh)
O=C(NCc1ccc(C(F)(F)F)cc1)C1CCCN(c2nccc(Nc3ccccc3F)n2)C1 (centres undefined)	3T3 cytotox 32µM, HEK293 tox inconclusive (no result: hNpr1 antagonist, FLuc inh)

Bioassay records: PubChem BioAssay, National Center for Advancing Translational Sciences (NCATS)
